From PubChem BioAssay (NCI)
This is part of a sample that, as a whole, favours compounds with a hit. Of some 79,000 tested, about 15% had one in any assay. Calls of active or inactive are those of the source. No stated cut-off is given here; in the data, active means growth inhibition above about 70%; inactive means the rest.

Assays:
[1] = NCI Yeast Anticancer Drug Screen. Data for the rad52 strain (AID 147);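 further: 0% = growth of vehicle-treated control cultures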; conditions: S. cerevisiae rad52 mutant growth inhibition, hits give high values
How it was run: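 DNA repair-defective yeast; compound exposure; growth scored against vehicle controls.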

[2] = NCI Yeast Anticancer Drug Screen. Data for the wt1 strain (AID 149);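 further: 0% = growth of vehicle-treated wt1 cultures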; conditions: S. cerevisiae wt1 strain (SPY 50644) growth inhibition, hits give high values
How it was run: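 Using yeast strain wt1, compound-induced growth inhibition was determined against vehicle-treated cultures.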

[3] = NCI Yeast Anticancer Drug Screen. Data for the rad50EPP+ strain (AID 151);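 further: 0% = growth of vehicle-treated control cultures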; conditions: S. cerevisiae rad50 mutant strain, hits give high values
How it was run: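 rad50EPP+ yeast treated with test compounds. Readout: growth vs vehicle control.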

[4] = NCI Yeast Anticancer Drug Screen. Data for the rad50 strain (AID 155);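 further: 0% = growth of vehicle-only cultures of the same strain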; conditions: S. cerevisiae rad50 strain growth inhibition, hits give high values
How it was run: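 Relative growth inhibition (compound vs vehicle) was measured in yeast with a defined repair-gene alteration.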

[5] = NCI Yeast Anticancer Drug Screen. Data for the mec2-1 strain (AID 157); conditions: S. cerevisiae mec2-1 strain, hits give high values
How it was run: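 Growth inhibition is read against vehicle-treated controls after compound exposure of the mec2-1 yeast strain, which is defective in DNA damage repair or cell cycle control.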

[6] = NCI Yeast Anticancer Drug Screen. Data for the rad14 strain (AID 159);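 further: 0% = growth of vehicle-treated control cultures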; conditions: S. cerevisiae rad14 strain growth inhibition, hits give high values
How it was run: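 Screen for anticancer potential: a yeast strain altered in DNA damage repair is grown with compound, and reduced growth is quantified against vehicle controls.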

[7] = NCI Yeast Anticancer Drug Screen. Data for the sgs1 mgt1 strain (AID 161);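 further: 0% = growth of cultures given vehicle only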; conditions: S. cerevisiae sgs1 mgt1 strain, hits give high values
How it was run: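 Yeast cells carrying a defined DNA-repair defect were exposed to test compounds. Growth inhibition was measured relative to vehicle-treated controls.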

[8] = NCI Yeast Anticancer Drug Screen. Data for the CLN2oe strain (AID 163);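 further: 0% = growth of vehicle-only control cultures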; conditions: S. cerevisiae CLN2oe strain, hits give high values
How it was run: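 Compound-treated yeast; growth vs vehicle ctrl = % inhibition. Genetically altered strain (cell-cycle control).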

[9] = NCI Yeast Anticancer Drug Screen. Data for the cln2 rad14 strain (AID 165);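 further: 0% = growth equal to vehicle treated cultures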; conditions: S. cerevisiae cln2 rad14 strain, hits give high values
How it was run: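 Growth inhibition, relative to vehicle-treated controls, is the read-out. The test organism is a yeast strain with defined genetic alterations, cln2 rad14.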

[10] = NCI Yeast Anticancer Drug Screen. Data for the bub3 strain (AID 167); conditions: S. cerevisiae bub3 mutant strain, hits give high values
How it was run: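 Screening used yeast with an engineered genetic alteration affecting cell cycle control. Compound-exposed cultures were compared with vehicle cultures, and reduced growth was taken as inhibition.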

[11] = NCI Yeast Anticancer Drug Screen. Data for the wt2 strain (AID 169);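 further: 0% = growth of vehicle-treated yeast cultures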; conditions: S. cerevisiae wt2 strain growth inhibition, hits give high values
How it was run: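 Compound exposure of yeast; growth compared with vehicle controls; inhibition reported.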

[12] = NCI Yeast Anticancer Drug Screen. Data for the mlh1 strain (AID 171);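 further: 0% = growth of vehicle-treated control cultures of the same strain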; conditions: S. cerevisiae mlh1 strain growth inhibition, hits give high values
How it was run: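 Compounds are applied to a genetically altered yeast strain, and its growth is compared with that of vehicle-treated cultures to give percent inhibition.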

[13] = NCI Yeast Anticancer Drug Screen. Data for the sgs1 strain (AID 173);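 further: 0% = growth of vehicle-only control cultures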; conditions: S. cerevisiae sgs1 mutant, hits give high values
How it was run: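 Compounds applied to genetically altered yeast; growth compared with vehicle-treated cultures to give % inhibition.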

[14] = NCI Yeast Anticancer Drug Screen. Data for the mlh1 rad18 strain (AID 175); conditions: S. cerevisiae mlh1 rad18 strain growth inhibition, hits give high values
How it was run: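 Cells of a genetically altered yeast strain, deficient in DNA damage repair, were treated with compound. Their growth was then compared with that of vehicle-treated cultures to give inhibition.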

[15] = NCI Yeast Anticancer Drug Screen. Data for the rad18 strain (AID 177); conditions: S. cerevisiae rad18 mutant growth inhibition, hits give high values
How it was run: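 Compounds are applied to a repair-deficient yeast strain, and growth is compared with that of vehicle-treated cultures to give percent inhibition.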

[16] = at 5.0 µM (retest, dose inferred, filed as 0.5)
[17] = at 50.0 µM (retest, dose inferred, filed as 5.0)

Measured: growth inhibition

CN(C)CC1CCCc2ccccc2C1=O (stereo unspecified)
active: [1]; at 100.0 µM 76% | [3]; at 33.0 µM 76% | [3]; at 100.0 µM 97% | [4]; at 100.0 µM 91% | [5]; at 100.0 µM 85% | [6]; at 100.0 µM 81% | [8]; at 100.0 µM 89% | [10]; at 100.0 µM 95% | [11]; at 100.0 µM 76% | [12]; at 33.0 µM 76% | [12]; at 100.0 µM 95% | [13]; at 100.0 µM 84% | [14]; at 50.0 µM 70.2% | [15]; at 100.0 µM 85%
inactive: [1]; at 1.2 µM -43% | [1]; at 3.7 µM -39% | [1]; at 11.0 µM -41% | [1]; at 33.0 µM 2% | [2]; at 1.2 µM 1% | [2]; at 3.7 µM -11% | [2]; at 11.0 µM -1% | [2]; at 33.0 µM 9% | [2]; at 100.0 µM 53% | [3]; at 1.2 µM 6% | [3]; at 3.7 µM -4% | [3]; at 11.0 µM 26% | [4]; at 1.2 µM -5% | [4]; at 3.7 µM -2% | [4]; [16] -14% | [4]; at 11.0 µM 5% | [4]; at 33.0 µM 41% | [4]; [17] 40% | [4]; at 50.0 µM 66.2% | [5]; at 1.2 µM -4% | [5]; at 3.7 µM -12% | [5]; [16] -11% | [5]; at 11.0 µM -7% | [5]; at 33.0 µM 20% | [5]; [17] -2% | [5]; at 50.0 µM 23.4% | [6]; at 1.2 µM -6% | [6]; at 3.7 µM -13% | [6]; at 11.0 µM 3% | [6]; at 33.0 µM 12% | [7]; [16] -1% | [7]; [17] 22% | [7]; at 50.0 µM 50.3% | [8]; at 1.2 µM -7% | [8]; at 3.7 µM 1% | [8]; at 11.0 µM 22% | [8]; at 33.0 µM 14% | [9]; [16] -10% | [9]; [17] 20% | [9]; at 50.0 µM 5.05% | [10]; at 1.2 µM 24% | [10]; at 3.7 µM 23% | [10]; [16] -25% | [10]; at 11.0 µM 19% | [10]; at 33.0 µM 28% | [10]; [17] 40% | [10]; at 50.0 µM 32.3% | [11]; at 1.2 µM -32% | [11]; at 3.7 µM -31% | [11]; at 11.0 µM -36% | [11]; at 33.0 µM -1% | [12]; at 1.2 µM 23% | [12]; at 3.7 µM 28% | [12]; at 11.0 µM 29% | [13]; at 1.2 µM -15% | [13]; at 3.7 µM -12% | [13]; at 11.0 µM 12% | [13]; at 33.0 µM 32% | [14]; [16] 13% | [14]; [17] 66% | [15]; at 1.2 µM -14% | [15]; at 3.7 µM 7% | [15]; at 11.0 µM 2% | [15]; at 33.0 µM 38%

CCN(CC)CC(O)C1CCC(c2ccccc2)CC1 (stereo unspecified)
inactive: [1]; at 1.2 µM 2% | [1]; at 3.7 µM 11% | [1]; at 11.0 µM 22% | [1]; at 33.0 µM 52% | [2]; at 1.2 µM 1% | [2]; at 3.7 µM 10% | [2]; at 11.0 µM 5% | [2]; at 33.0 µM 13% | [2]; at 100.0 µM 40% | [3]; at 1.2 µM 4% | [3]; at 3.7 µM 6% | [3]; at 11.0 µM 15% | [3]; at 33.0 µM 23% | [3]; at 100.0 µM 68% | [4]; at 1.2 µM 5% | [4]; at 3.7 µM 12% | [4]; [16] 13% | [4]; at 11.0 µM 22% | [4]; at 33.0 µM 61% | [5]; at 1.2 µM 3% | [5]; at 3.7 µM 12% | [5]; [16] 11% | [5]; at 11.0 µM 16% | [5]; at 33.0 µM 42% | [5]; at 50.0 µM 36% | [6]; at 1.2 µM 13% | [6]; at 3.7 µM 34% | [6]; at 11.0 µM 41% | [7]; [16] 31% | [8]; at 1.2 µM 6% | [8]; at 3.7 µM 10% | [8]; at 11.0 µM 41% | [8]; at 33.0 µM 55% | [9]; [16] 28% | [9]; at 50.0 µM 65.3% | [10]; at 1.2 µM 1% | [10]; at 3.7 µM 8% | [10]; [16] 27% | [10]; at 11.0 µM 30% | [10]; at 33.0 µM 64% | [11]; at 1.2 µM 3% | [11]; at 3.7 µM 9% | [11]; at 11.0 µM 16% | [11]; at 33.0 µM 45% | [12]; at 1.2 µM 3% | [12]; at 3.7 µM 10% | [12]; at 11.0 µM 24% | [12]; at 33.0 µM 62% | [13]; at 1.2 µM 3% | [13]; at 3.7 µM 16% | [13]; at 11.0 µM 32% | [14]; [16] 36% | [14]; at 50.0 µM 68.9% | [15]; at 1.2 µM 7% | [15]; at 3.7 µM 12% | [15]; at 11.0 µM 13% | [15]; at 33.0 µM 32%
active: [1]; at 100.0 µM 78% | [4]; [17] 78% | [4]; at 50.0 µM 84.8% | [4]; at 100.0 µM 83% | [5]; [17] 76% | [5]; at 100.0 µM 79% | [6]; at 33.0 µM 89% | [6]; at 100.0 µM 98% | [7]; [17] 95% | [7]; at 50.0 µM 92.7% | [8]; at 100.0 µM 80% | [9]; [17] 70% | [10]; [17] 87% | [10]; at 50.0 µM 83% | [10]; at 100.0 µM 84% | [11]; at 100.0 µM 83% | [12]; at 100.0 µM 91% | [13]; at 33.0 µM 72% | [13]; at 100.0 µM 93% | [14]; [17] 86% | [15]; at 100.0 µM 78%

CC1OC(OC2CCCc3c(O)c4c(c(O)c32)C(=O)c2ccccc2C4=O)CC(N)C1O (stereo unspecified)
inactive: [1]; at 1.2 µM 3% | [1]; at 3.7 µM 46% | [2]; at 1.2 µM 1% | [2]; at 3.7 µM 12% | [2]; at 11.0 µM 35% | [3]; at 1.2 µM 10% | [3]; at 3.7 µM 30% | [4]; at 1.2 µM -49% | [4]; at 3.7 µM 41% | [4]; [16] 60% | [5]; at 1.2 µM 0% | [5]; at 3.7 µM -2% | [5]; [16] 8% | [5]; at 11.0 µM 4% | [5]; at 50.0 µM 53%
active: [1]; at 11.0 µM 94% | [1]; at 33.0 µM 98% | [1]; at 100.0 µM 99% | [2]; at 33.0 µM 92% | [2]; at 100.0 µM 99% | [3]; at 11.0 µM 73% | [3]; at 33.0 µM 97% | [3]; at 100.0 µM 98% | [4]; at 11.0 µM 95% | [4]; at 33.0 µM 99% | [4]; [17] 98% | [4]; at 50.0 µM 80.7% | [4]; at 100.0 µM 98% | [5]; at 33.0 µM 82% | [5]; [17] 99%
